# Results from PubChem BioAssay (NCI).
# About 83,000 compounds went through this panel and 20% of them were active in at least one assay; those are over-represented in the sample as a whole.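 Single-concentration screen, 48 h exposure, 96-well plates. Endpoint: percent growth. Below 10 = active.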 Calls of active or inactive are those of the source.
# Tested on: SK-MEL-5 melanoma
# Assay: NCI-60 one-dose screen, 48 h (100 = growth as untreated, 0 = no growth, -100 = all killed)
# Conditions: 10 µM unless noted
row,SMILES,growth
1,COc1cc2c(c(OC)c1OC)C(=O)CC(c1cccc(NC(=O)c3cc(NC(=O)[C@H](C)N)ccc3Cl)c1)O2 (some centres not stated),24.9% (inactive)
2,C#CCOc1cc(N(CC)CC)ccc1C(C(=O)NC(C)(C)C)N(C(=O)C1CCc2cc(F)ccc2O1)c1cc(C)cc(C)c1 (configuration not stated),44.7% (inactive)
3,Cc1ccc(C2=NN(c3nc(-c4cc5ccccc5oc4=O)cs3)C(c3ccc(C)cc3)C2)cc1 (configuration not stated),101% (inactive)
4,Cn1cc(-c2nc(N)nnc2-c2c[nH]c3ccc(F)cc23)c2cc(Br)cnc21,-81.5% (active)

# Tested on: UACC-62 melanoma
# Assay: as above
# Conditions: 10 µM unless noted
row,SMILES,growth
1,Brc1ccc(-c2n(Cc3ccc4ccccc4c3)c(-c3ccccc3)c(-c3ccccc3)[n+]2Cc2ccc3ccccc3c2)cc1,-88.8% (active)
2,O=C1CCCc2cc(OCC(=O)N3CCCCC3)ccc2N1,105% (inactive)
3,COc1cc2c3c(n(CCCN4CCC[C@@H]4CO)c(=O)c2cc1OC)-c1cc2c(cc1C3=O)OCO2,11.7% (inactive)
4,CC(=O)c1c(N)c(C#N)cn1-c1ccc(Cl)cc1Cl,80.8% (inactive)
5,Cc1ccc(C2CC(c3ccc(S(=O)(=O)NCCNc4nc(Nc5ccc(F)cc5)nc(N(C)C)n4)cc3)=Nc3c(N)nc(N)nc3N2)cc1 (configuration not stated),63.7% (inactive)
6,Cc1ccc(C(=O)C(c2c[nH]c3ccccc23)c2c[nH]c3ccccc23)cc1,51.2% (inactive)
7,COc1cc(-c2nc3ccc(C)cc3[nH]2)ccc1OCc1nnc(-c2ccc(Br)cc2)o1,19.9% (inactive)
8,Nc1nnc(-c2c[nH]c3ccc(Br)cc23)c(-c2c[nH]c3ncc(Br)cc23)n1,25.3% (inactive)
